Sampled rows, rich in hits. Any-hit rate of the full collection: about 10%.
Sfp PPTase inh – Sfp phosphopantetheinyl transferase inhibition | Q9F4F7 | Biochemical Sfp PPTase activity, qHTS | Potency, µM, inactives show largest response in the series, negative = inhibition, hits mostly inhibitors | actives 3.5% (n = 310,000);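 note: the enzyme is Sfp with the accession as filed and its product quenches rhodamine fluorescence; potency is the fitted concentration of half-maximal effect; 0% = enzyme reaction without inhibitor and -100% = no enzyme wells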
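With Hepes-Na pH 7.6 buffer containing 10 mM MgCl2, Sfp (15 nM) modified BHQ-2-YbbR (12.5 uM) using rhodamine-CoA (5 uM). Two reads 30 minutes apart at 525/598 nm yielded each well's rate.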
CCT modulator – changes cytosolic chaperonin activity; activity change, % (concentration not given with the values), hits read low; AID 651819; actives 0.3% (n = 360,000); purified chaperonin ATPase assay, HTRF ADP detection, 30 min; in the data active = activity change below about -30%
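Nucleotide hydrolysis assay: TRiC at 20–40 nM final (set by batch activity) with 10 uM ATP, 30 min at 37 °C, in presence of 76 uM compound. Detection by competitive ADP HTRF, 30 min ambient.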
Mm-Cpn inhibitor – blocks the Methanococcus maripaludis chaperonin Mm-Cpn; purified Mm-Cpn ATPase, ADP Transcreener TR-FRET; Potency, µM (highest dose often 76.9 µM), for the others: at the top dose activity, negative = inhibition, usual class: inhibitors; actives 0.031% (n = 330,000); note: potency is the fitted concentration of half-maximal effect; nearly all actives have a fitted effect of over 80% in size
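ATPase turnover read by TR-FRET ADP competition (Eu cryptate antibody/ADP-d2, 665/590 nm): 10uM ATP final, 25nM Mm-CPN final, 30 min 37degC after 10-min compound preincubation, pH 7.4 Tris/KCl/MgCl2/DTT buffer.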
VDR inh – inhibitors of human vitamin D receptor | P11473 | VDR-SRC2-3 peptide fluorescence polarization, 2 h | Potency, µM, without a hit: max response, negative = inhibition, actives largely listed as inhibitors | actives 0.93% (n = 400,000); note: potency is the fitted concentration of half-maximal effect
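Reagent solutions, kept cold and dark, are dispensed first; compounds are then pinned in at 23 nl, plates briefly spun, and incubated 2 h at ambient temperature. Inhibition of VDR–SRC2-3 peptide binding is read by fluorescence polarization.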
PLK1 PBD inh – blocks phosphopeptide binding to human PLK1 polo-box domain; P53350; Plk1 PBD binding of FITC phosphopeptide, fluorescence polarization; Potency, µM, inactives show max response, negative = inhibition, usual class: inhibitors; actives 2.8% (n = 360,000); AID 720504; note: potency is the fitted concentration of half-maximal effect; series mostly up to about 57 µM; nearly all actives have a fitted effect of over 65% in size
Target sequence (P53350 whole entry, looked up, the tested form may be a part): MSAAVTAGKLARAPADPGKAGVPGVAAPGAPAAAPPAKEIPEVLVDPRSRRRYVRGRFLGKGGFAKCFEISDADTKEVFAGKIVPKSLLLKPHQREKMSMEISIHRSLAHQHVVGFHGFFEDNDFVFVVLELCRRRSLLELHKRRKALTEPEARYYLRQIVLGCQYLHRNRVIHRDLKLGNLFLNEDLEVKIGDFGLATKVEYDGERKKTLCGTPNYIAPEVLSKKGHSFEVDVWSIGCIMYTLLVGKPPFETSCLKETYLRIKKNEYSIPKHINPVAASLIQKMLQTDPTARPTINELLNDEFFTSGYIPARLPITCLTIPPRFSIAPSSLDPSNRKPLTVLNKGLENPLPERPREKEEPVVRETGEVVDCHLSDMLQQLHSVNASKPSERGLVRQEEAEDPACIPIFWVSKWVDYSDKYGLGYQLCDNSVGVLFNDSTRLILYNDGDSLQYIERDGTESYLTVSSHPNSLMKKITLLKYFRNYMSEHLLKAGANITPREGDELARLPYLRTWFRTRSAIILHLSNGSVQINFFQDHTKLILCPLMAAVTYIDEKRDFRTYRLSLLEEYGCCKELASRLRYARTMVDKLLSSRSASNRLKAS
G9a block – G9a (human) methyltransferase inhibition. Potency, µM (series often up to 102 µM), without a hit: at the top dose activity, negative = inhibition, most hits filed as inhibitors. Q96KQ7. AID 504332. G9a H3K9 monomethylation, AlphaScreen, 2 h. actives 8.8% (n = 350,000); note: potency is the fitted concentration of half-maximal effect; nearly all actives have a fitted effect of over 75% in size
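Readings reflect AlphaScreen signal from monomethyl-H3K9 antibody detection. HMT at 20 nM; substrate b-H3K9 500 nM; cofactor SAM 20 uM; 2 h RT reaction; compounds tested as titrations in qHTS with 15 min preincubation.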
Starred values were filed as active, the others as inactive; [ ] = remark or other dose. Unless noted, calls come from the whole dose curve; as a rule, active = well fitted curve in the direction sought with a large enough effect; inconclusive = small, poorly fitted or top-dose-only effect, or another doubt; inactive = no such curve, though single readings can be large; an effect the other way counts as inactive or inconclusive. Unless noted, % is set by controls: 0 for no effect and ±100 for the full control effect.

How did COc1ccc(C(=O)NNC(=O)C(Cc2ccc(O)cc2)NC(=O)c2ccccc2NC(=O)c2ccc(OC)cc2)cc1 (stereo not given) do in these assays?
Sfp PPTase inh: 22µM*; CCT modulator: -1; Mm-Cpn inhibitor: -11%; VDR inh: -6%; PLK1 PBD inh: -4%; G9a block: -49%

Results for CN(C)Cc1nc2c([nH]1)c(=O)n(C)c(=O)n2C ?
Sfp PPTase inh: 56µM*; CCT modulator: 1; Mm-Cpn inhibitor: 0%; VDR inh: -13%; PLK1 PBD inh: 5%; G9a block: inconclusive

How did Cc1ccccc1Nc1nnc(SCC(=O)NC(=O)NCc2ccco2)s1 do in these assays?
Sfp PPTase inh: -18%; CCT modulator: -3; Mm-Cpn inhibitor: -10%; VDR inh: -6%; PLK1 PBD inh: -16%; G9a block: 35µM*

What do the screens show for `Cc1cc(/C=N/NC(=O)C(=O)NCc2ccccn2)c(C)n1-c1cccc(Br)c1`?
Sfp PPTase inh: 5%; CCT modulator: 0; Mm-Cpn inhibitor: 1%; VDR inh: 11%; PLK1 PBD inh: 0%; G9a block: 50µM*

How did c1ccc(Oc2c3ccccc3nc3ccccc23)cc1 do in these assays?
Sfp PPTase inh: -1%; CCT modulator: -3; Mm-Cpn inhibitor: -1%; VDR inh: 45µM*; PLK1 PBD inh: -6%; G9a block: -5%[12.7 µM]

Results for CSc1ccccc1Sc1cc(C(=O)O)c2ccccc2n1 ?
Sfp PPTase inh: -22%; CCT modulator: -1; Mm-Cpn inhibitor: 1%; VDR inh: -2%; PLK1 PBD inh: inconclusive; G9a block: 10µM*

What do the screens show for `Cc1ccc(C)c(OCC(=O)Nc2nonc2NC(=O)COc2cc(C)ccc2C)c1`?
Sfp PPTase inh: inconclusive; CCT modulator: 1; VDR inh: 9%; PLK1 PBD inh: -16%; G9a block: 16µM*

What do the screens show for `CO[C@@H]1COC(=O)CCC[C@@H](C)[C@H](OC)COC(=O)CCC[C@H]1C`?
Sfp PPTase inh: 15%

What do the screens show for `CCOc1ccc(NC(=O)CSc2nnc(-c3ccc(C)cc3)c(-c3ccc(C)cc3)n2)cc1`?
VDR inh: 9%; G9a block: -27%[59 µM]

Results for COc1ccc(/C=C2\CCCC(C(=O)C(F)(F)F)=C2O)cc1 ?
Sfp PPTase inh: -12%; CCT modulator: -1; Mm-Cpn inhibitor: 1%; VDR inh: -19%; PLK1 PBD inh: inconclusive; G9a block: 8.9µM*

What do the screens show for `COc1ccccc1CCNC(=O)C(=O)NCC(c1cccnc1)N1CCN(c2ccccc2)CC1` (stereo not given)?
VDR inh: 2%; G9a block: 4%[59 µM]

What do the screens show for `O=C(CN1CCCCC1)N/N=C/c1ccc(Cl)cc1Cl`?
Sfp PPTase inh: 27%; CCT modulator: -1; Mm-Cpn inhibitor: -1%; VDR inh: 0%; PLK1 PBD inh: -10%

Results for COc1ccc(N2CCN(CCCNC(=O)c3ccc(CS(=O)(=O)c4ccc(Cl)cc4)o3)CC2)cc1 ?
Sfp PPTase inh: -1%; CCT modulator: -7; Mm-Cpn inhibitor: 0%; VDR inh: -21%; PLK1 PBD inh: -10%; G9a block: 50µM*

What do the screens show for `COc1ccc(CNCc2cccc(Oc3ccccc3)c2)cc1`?
Sfp PPTase inh: -7%; CCT modulator: -2; Mm-Cpn inhibitor: 4%; VDR inh: -12%; PLK1 PBD inh: -12%; G9a block: 8.9µM*

How did O=C(c1ccccn1)N1N=C2/C(=C/c3ccc(F)cc3)CCCC2C1c1ccc(F)cc1 (stereo not given) do in these assays?
Sfp PPTase inh: 5%; CCT modulator: -2; Mm-Cpn inhibitor: -2%; VDR inh: 1%; PLK1 PBD inh: 2%; G9a block: inconclusive

What do the screens show for `COc1cccc(CNC(=O)c2ccc3c(c2)c(C)c(C)n3Cc2ccccc2)c1OC`?
VDR inh: 2%; G9a block: -36%[59 µM]

Results for CCCn1c(N)c(N(CCOC)C(=O)Cc2ccc(S(=O)(=O)N3CCOCC3)s2)c(=O)[nH]c1=O ?
CCT modulator: 1; Mm-Cpn inhibitor: 2%; VDR inh: 8%; PLK1 PBD inh: 0%; G9a block: 50µM*

What do the screens show for `O=C(Nc1nc2c(s1)CCCC2)c1ccc2ncsc2c1`?
Sfp PPTase inh: 25µM*; CCT modulator: -6; Mm-Cpn inhibitor: -7%; VDR inh: -9%; PLK1 PBD inh: -13%; G9a block: inconclusive

What do the screens show for `Cc1ccccc1N(CC(=O)NCCSCc1ccco1)S(C)(=O)=O`?
Sfp PPTase inh: 20µM*; CCT modulator: 1; Mm-Cpn inhibitor: 1%; VDR inh: 18%; PLK1 PBD inh: -7%; G9a block: inconclusive

What do the screens show for `O=C1/C(=C/c2ccc(N3CCOCC3)o2)SC(=Nc2ccccc2)N1CCc1c[nH]c2ccccc12`?
Sfp PPTase inh: 2.8µM*; CCT modulator: 1; Mm-Cpn inhibitor: -1%; VDR inh: 79µM*; PLK1 PBD inh: 27%; G9a block: inconclusive

How did CCc1nnc(NS(=O)(=O)c2ccc(NC(=S)NC(=O)/C=C/c3ccccc3)cc2)s1 do in these assays?
Sfp PPTase inh: -8%; CCT modulator: -6; Mm-Cpn inhibitor: -2%; VDR inh: -30%; PLK1 PBD inh: inconclusive; G9a block: inconclusive

How did CC(=O)N1CCC(=NNS(=O)(=O)c2ccc(C)c([N+](=O)[O-])c2)CC1 do in these assays?
Sfp PPTase inh: 1%; CCT modulator: -1; Mm-Cpn inhibitor: -2%; VDR inh: 4%; PLK1 PBD inh: -17%; G9a block: 11µM*

How did Cc1cnc(C(=O)Nc2ccccc2-c2ccc(C)o2)cn1 do in these assays?
Sfp PPTase inh: 50µM*; CCT modulator: -2; Mm-Cpn inhibitor: -1%; VDR inh: -5%; PLK1 PBD inh: -7%; G9a block: inconclusive

How did Cc1ccc2c(c1)c(=O)c(S(=O)(=O)c1ccc(C)c(C)c1)cn2CC(=O)Nc1ccccc1 do in these assays?
VDR inh: 0%; G9a block: -2%[59 µM]

Results for c1cc[n+](CCC[n+]2ccccc2)cc1 ?
Sfp PPTase inh: 9%; CCT modulator: -4; Mm-Cpn inhibitor: 2%; VDR inh: 14%; PLK1 PBD inh: -6%; G9a block: 11µM*

How did O=c1c(S(=O)(=O)c2ccccc2)cn(Cc2cccc(F)c2)c2cc(N3CCOCC3)c(F)cc12 do in these assays?
VDR inh: 0%; G9a block: -2%[59 µM]

How did O=C(C=Cc1cccnc1)c1ccccc1 do in these assays?
CCT modulator: -2; VDR inh: inconclusive; PLK1 PBD inh: -9%

How did Cc1cc(F)ccc1NC(=O)CCS(=O)(=O)c1cc2c(cc1C)NC(=O)CO2 do in these assays?
VDR inh: -12%; G9a block: -27%[59 µM]

From PubChem BioAssay
